Measurements: PubChem BioAssay (NCI)
About 83,000 compounds went through this panel and 20% of them were active in at least one assay; those are over-represented in the sample as a whole.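 Step 1: grow cells in 96-well plates. Step 2: add test compound at a single concentration. Step 3: incubate 48 h. Step 4: record percent growth.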 Unmarked numbers belong to inactive results. Activity calls are given as the source filed them. How the source made its calls: active means growth percent below 10; inactive means the rest.

Assays:
Assay in all cases: NCI-60 one-dose screen, 48 h (100 = growth as untreated, 0 = no growth, -100 = all killed)
Settings in all cases: 10 µM unless noted
HCT-15 colon = tested on: HCT-15 colon
HT29 colon = tested on: HT29 colon
SNB-75 CNS = tested on: SNB-75 CNS
SNB-19 CNS = tested on: SNB-19 CNS
U251 CNS = tested on: U251 CNS
PC-3 prostate = tested on: PC-3 prostate
SK-MEL-5 melanoma = tested on: SK-MEL-5 melanoma
UACC-62 melanoma = tested on: UACC-62 melanoma
LOX IMVI melanoma = tested on: LOX IMVI melanoma
SK-MEL-28 melanoma = tested on: SK-MEL-28 melanoma
SK-MEL-2 melanoma = tested on: SK-MEL-2 melanoma
EKVX NSCLC = tested on: EKVX NSCLC
SN12C renal = tested on: SN12C renal
UO-31 renal = tested on: UO-31 renal
TK-10 renal = tested on: TK-10 renal
CAKI-1 renal = tested on: CAKI-1 renal
A498 renal = tested on: A498 renal
CCRF-CEM leukemia = tested on: CCRF-CEM leukemia
MOLT-4 leukemia = tested on: MOLT-4 leukemia
ACHN renal = tested on: ACHN renal

SMILES	growth (HCT-15 colon)	growth (HT29 colon)	growth (SNB-75 CNS)	growth (SNB-19 CNS)	growth (U251 CNS)	growth (PC-3 prostate)	growth (SK-MEL-5 melanoma)	growth (UACC-62 melanoma)	growth (LOX IMVI melanoma)	growth (SK-MEL-28 melanoma)	growth (SK-MEL-2 melanoma)	growth (EKVX NSCLC)	growth (SN12C renal)	growth (UO-31 renal)	growth (TK-10 renal)	growth (CAKI-1 renal)	growth (A498 renal)	growth (CCRF-CEM leukemia)	growth (MOLT-4 leukemia)	growth (ACHN renal)
Cc1cc(NC(=O)c2ccc(N)cc2)ccc1N=Nc1ccc2cc(S(=O)(=O)O)cc(S(=O)(=O)O)c2c1	104%	99%	101%	129%	92.9%	85.6%	111%	114%	99%	117%	121%	99.9%	109%	101%	97.9%	91.5%	90.6%	87.1%	112%	–
COc1ccc(/C=C/C(=O)c2ccc(NC(=O)CSc3nnc(-c4ccc(OC)cc4)n3-c3ccccc3)cc2)cc1	96.4%	103%	91.7%	94.1%	87.1%	106%	95.1%	89.4%	102%	106%	95.5%	95.5%	96.5%	79.3%	109%	–	109%	95%	88%	106%
COc1ccc(/C(=C\c2ccc3c(c2)OCO3)C(=O)Nc2nc3ccc(F)cc3s2)cc1OC	108%	95.3%	90.9%	109%	96.2%	88.2%	104%	108%	101%	102%	95.7%	103%	115%	68.5%	119%	86.5%	98.3%	–	94.4%	97.5%
c1ccc(C2=Nc3ccccc3SC2)cc1	105%	109%	77.6%	109%	94.9%	66.4%	105%	96.7%	90.4%	109%	105%	87.3%	107%	67.8%	105%	–	–	86.9%	111%	95.4%
NC(N)=N/N=C\c1ccc(OCc2ccccc2)cc1	35.7%	16.6%	43.9%	70.9%	45.7%	70.7%	-13% (active)	78.2%	59.6%	87.8%	86.6%	88.6%	79.5%	64.6%	73.4%	–	–	72.3%	73.8%	–
CCCCCCCCNC(C)C(O)c1ccc(SC(C)C)cc1 (stereo unspecified)	14.8%	-45.4% (active)	74.8%	75.9%	42.5%	7.49% (active)	68.4%	92.7%	-95.5% (active)	74.3%	71.4%	25.2%	60.9%	29.5%	6.81% (active)	-56.8% (active)	96.8%	-0.667% (active)	-46.6% (active)	–
CCNS(=O)(=O)c1ccc(C)cc1	98.5%	117%	85.2%	103%	105%	95.7%	140%	106%	100%	115%	116%	106%	98.5%	97.3%	115%	–	–	89.7%	95.9%	96.4%
COC(=O)c1ccc(NC(N)=NCCC(C)(C)c2ccc(C(F)(F)F)cc2)nc1	37.8%	11.6%	67.3%	59.9%	30.5%	36%	-85.4% (active)	55.2%	-77.3% (active)	35.2%	70.3%	20.3%	53.4%	34.2%	49.6%	–	51.8%	34.2%	4.23% (active)	65.2%
Fc1ccc2nc(-c3ccc(-c4noc(-c5ccc(Cl)cc5)n4)cc3)[nH]c2c1	109%	103%	110%	110%	103%	102%	104%	113%	104%	128%	105%	107%	110%	83.9%	115%	102%	–	–	89.8%	110%
